PubChem BioAssay AID1159580 (chemical genetic matrix, 2015)
Among all 5,500 compounds or so, about 2,000 (36%) were called active. Not shown: some 18% with an inconclusive outcome. Rule as the data show it: active = normalized growth mostly below about 0.91 (no sharp cut-off); inconclusive = no clear call, values can overlap the other calls; inactive = mostly above about 0.92. The list shows a part of the results.

Assay: chemical genetic growth profiling, strain panel (AID 1159580);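 also: tested at 20 µM; growth read once vehicle control cultures reached saturation at 30 °C; 1 = growth at the plate median or of vehicle wells; lower values mean less growth of the strain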
Details: growth OD

Measured: normalized growth

CN1CCC[C@H]1c1cccnc1
inactive: S. cerevisiae deletion strains, locus YJR075W, strain HOC1, active compounds read low 0.999 | S. cerevisiae deletion strains, locus YKL009W, strain mrt4, active compounds read low 0.975 | S. cerevisiae deletion strains, locus YKL068W, active compounds read low 0.983 | S. cerevisiae deletion strains, locus YKL085W, strain MDH1 (second series), active compounds read low 0.984 | S. cerevisiae deletion strains, locus YKL085W, strain MDH1, active compounds read low 0.984 | S. cerevisiae deletion strains, locus YKL160W, strain elf1, active compounds read low 1.01 | S. cerevisiae deletion strains, locus YKL190W, strain CNB1, active compounds read low 1 | S. cerevisiae deletion strains, locus YKR001C, strain vps1, active compounds read low 0.986 | S. cerevisiae deletion strains, locus YKR026C, strain gcn3, active compounds read low 1.04 | S. cerevisiae deletion strains, locus YKR091W, strain srl3, active compounds read low 1.02 | S. cerevisiae deletion strains, locus YLL001W, strain dnm1, active compounds read low 1.05 | S. cerevisiae deletion strains, locus YLL026W, active compounds read low 1.02 | S. cerevisiae deletion strains, locus YLL041C, strain sdh2, active compounds read low 1.02 | S. cerevisiae deletion strains, locus YLR027C, strain aat2, active compounds read low 1.01 | S. cerevisiae deletion strains, locus YLR039C, strain RIC1, active compounds read low 0.981 | S. cerevisiae deletion strains, locus YLR058C, strain SHM2, active compounds read low 0.987 | S. cerevisiae deletion strains, locus YLR102C, strain apc9, active compounds read low 0.995 | S. cerevisiae deletion strains, locus YLR113W, strain HOG1, active compounds read low 0.921 | S. cerevisiae deletion strains, locus YLR221C, strain rsa3, active compounds read low 1.04 | S. cerevisiae deletion strains, locus YLR258W, strain gsy2, active compounds read low 1.02 | S. cerevisiae deletion strains, locus YLR262C, strain YPT6 (second series), active compounds read low 1.04 | S. cerevisiae deletion strains, locus YLR262C, strain YPT6, active compounds read low 1.01 | S. cerevisiae deletion strains, locus YLR268W, strain sec22, active compounds read low 1 | S. cerevisiae deletion strains, locus YLR320W, strain mms22, active compounds read low 1.03 | S. cerevisiae deletion strains, locus YLR330W, strain CHS5, active compounds read low 0.987 | S. cerevisiae deletion strains, locus YLR342W, strain FKS1 (second series), active compounds read low 0.976 | S. cerevisiae deletion strains, locus YLR342W, strain FKS1, active compounds read low 1.02 | S. cerevisiae deletion strains, locus YLR357W, strain rsc2, active compounds read low 1.04 | S. cerevisiae deletion strains, locus YLR370C, strain arc18, active compounds read low 1.03 | S. cerevisiae deletion strains, locus YLR371W, strain rom2, active compounds read low 0.99 | S. cerevisiae deletion strains, locus YLR384C, strain iki3, active compounds read low 1.04 | S. cerevisiae deletion strains, locus YLR418C, strain cdc73, active compounds read low 1.02 | S. cerevisiae deletion strains, locus YML016C, strain PPZ1, active compounds read low 0.99 | S. cerevisiae deletion strains, locus YML032C, strain rad52, active compounds read low 0.999 | S. cerevisiae deletion strains, locus YML120C, strain ndi1, active compounds read low 1.03 | S. cerevisiae deletion strains, locus YML124C, strain tub3, active compounds read low 0.992 | S. cerevisiae deletion strains, locus YMR058W, strain fet3, active compounds read low 1.03 | S. cerevisiae deletion strains, locus YMR078C, strain ctf18, active compounds read low 0.979 | S. cerevisiae deletion strains, locus YMR125W, strain sto1, active compounds read low 1.05 | S. cerevisiae deletion strains, locus YMR129W, active compounds read low 1.04 | S. cerevisiae deletion strains, locus YMR205C, strain PFK2, active compounds read low 1.03 | S. cerevisiae deletion strains, locus YMR223W, strain ubp8, active compounds read low 0.978 | S. cerevisiae deletion strains, locus YMR231W, strain pep5, active compounds read low 1.03 | S. cerevisiae deletion strains, locus YMR263W, strain SAP30, active compounds read low 1.02 | S. cerevisiae deletion strains, locus YMR307W, strain GAS1, active compounds read low 0.946 | S. cerevisiae deletion strains, locus YNL067W, strain RPL9B, active compounds read low 1.02 | S. cerevisiae deletion strains, locus YNL071W, strain lat1, active compounds read low 1.04 | S. cerevisiae deletion strains, locus YNL128W, strain TEP1, active compounds read low 1.02 | S. cerevisiae deletion strains, locus YNL153C, strain GIM3, active compounds read low 1.02 | S. cerevisiae deletion strains, locus YNL183C, strain NPR1, active compounds read low 0.938 | S. cerevisiae deletion strains, locus YNL209W, strain ssb2, active compounds read low 1.03 | S. cerevisiae deletion strains, locus YNL233W, strain BNI4, active compounds read low 1.01 | S. cerevisiae deletion strains, locus YNL248C, strain rpa49, active compounds read low 1.03 | S. cerevisiae deletion strains, locus YNL250W, strain rad50, active compounds read low 0.988 | S. cerevisiae deletion strains, locus YNL271C, strain bni1, active compounds read low 0.985 | S. cerevisiae deletion strains, locus YNL298W, strain CLA4, active compounds read low 1 | S. cerevisiae deletion strains, locus YNL307C, strain MCK1, active compounds read low 1 | S. cerevisiae deletion strains, locus YNL322C, strain KRE1 (second series), active compounds read low 1.04 | S. cerevisiae deletion strains, locus YNL322C, strain KRE1, active compounds read low 0.992 | S. cerevisiae deletion strains, locus YNR049C, strain mso1, active compounds read low 1.02 | S. cerevisiae deletion strains, locus YNR052C, strain pop2, active compounds read low 0.972 | S. cerevisiae deletion strains, locus YOL006C, strain TOP1, active compounds read low 0.988 | S. cerevisiae deletion strains, locus YOL012C, strain htz1 1.12 | S. cerevisiae deletion strains, locus YOL147C, strain pex11, active compounds read low 0.996 | S. cerevisiae deletion strains, locus YOR001W, strain rrp6, active compounds read low 1.02 | S. cerevisiae deletion strains, locus YOR061W, strain CKA2, active compounds read low 0.999 | S. cerevisiae deletion strains, locus YOR069W, strain VPS5, active compounds read low 0.988 | S. cerevisiae deletion strains, locus YOR070C, strain gyp1, active compounds read low 1.02 | S. cerevisiae deletion strains, locus YOR080W, strain dia2, active compounds read low 1.03 | S. cerevisiae deletion strains, locus YOR083W, strain WHI5, active compounds read low 1.02 | S. cerevisiae deletion strains, locus YOR106W, strain vam3, active compounds read low 1.07 | S. cerevisiae deletion strains, locus YOR136W, strain idh2, active compounds read low 0.988 | S. cerevisiae deletion strains, locus YOR144C, strain elg1, active compounds read low 0.993 | S. cerevisiae deletion strains, locus YOR184W, strain ser1, active compounds read low 0.959 | S. cerevisiae deletion strains, locus YOR231W, strain MKK1, active compounds read low 0.952 | S. cerevisiae deletion strains, locus YOR265W, strain rbl2, active compounds read low 1.03 | S. cerevisiae deletion strains, locus YOR270C, strain vph1, active compounds read low 1.12 | S. cerevisiae deletion strains, locus YOR290C, strain snf2, active compounds read low 1.02 | S. cerevisiae deletion strains, locus YOR316C, strain cot1, active compounds read low 0.989 | S. cerevisiae deletion strains, locus YPL051W, strain arl3, active compounds read low 1.01 | S. cerevisiae deletion strains, locus YPL055C, strain LGE1, active compounds read low 1.04 | S. cerevisiae deletion strains, locus YPL078C, strain atp4, active compounds read low 1.03 | S. cerevisiae deletion strains, locus YPL106C, strain sse1, active compounds read low 1 | S. cerevisiae deletion strains, locus YPL240C, strain hsp82, active compounds read low 1.03 | S. cerevisiae deletion strains, locus YPL241C, strain CIN2, active compounds read low 0.996 | S. cerevisiae deletion strains, locus YPL256C, strain CLN2, active compounds read low 0.943 | S. cerevisiae deletion strains, locus YPR119W, strain clb2, active compounds read low 1 | S. cerevisiae deletion strains, locus YPR141C, strain kar3, active compounds read low 0.968 | S. cerevisiae deletion strains, locus YPR163C, strain tif3, active compounds read low 0.999 | S. cerevisiae deletion strains, locus YPR167C, strain met16, active compounds read low 0.99 | S. cerevisiae deletion strains, strain wtn01, active compounds read low 0.998 | S. cerevisiae strains, strain wild type, active compounds read low 0.999
